Laboratory results published in PubChem BioAssay (Tox21).
Values without a mark were called inactive. Records with an inconclusive call do not appear. A call without a number means that no potency is given here. Active and inactive are the calls of the source. Unless noted, the call rests on the fitted dose curve.

Columns and labels:
[1] = Nuclear factor erythroid 2-related factor 2/antioxidant responsive element (Nrf2/ARE) small molecule agonists: qHTS cell viability counter screen in human keratinocytes (AID 1919968; active means well fitted cell-killing curve with a large enough effect in the repeat runs; further: nearly all actives have a fitted effect of over 55% in size)
How it was run: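 Stably transfected HaCaT (KeratinoSens), 1,500/well. Test agents in DMSO were applied for 23 h, 37 C/5% CO2. CellTiter-Fluor was incubated 1 h before the fluorescence read.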

[2] = Nuclear factor erythroid 2-related factor 2/antioxidant responsive element (Nrf2/ARE) small molecule agonists: luciferase reporter gene qHTS assay in human keratinocytes (AID 1919969); further: nearly all actives have a fitted effect of over 35% in size
[3] = molecular target: Gonadotropin-releasing hormone receptor (Homo sapiens) (UniProt P30968); assay: Human gonadotropin-releasing hormone receptor (GnRHR) small molecule agonists, calcium flux assay in GnRHR-HEK293 cells (AID 1920063); further: nearly all actives have a fitted effect of over 35% in size
Sequence of Gonadotropin-releasing hormone receptor (Homo sapiens) (P30968 whole entry, looked up): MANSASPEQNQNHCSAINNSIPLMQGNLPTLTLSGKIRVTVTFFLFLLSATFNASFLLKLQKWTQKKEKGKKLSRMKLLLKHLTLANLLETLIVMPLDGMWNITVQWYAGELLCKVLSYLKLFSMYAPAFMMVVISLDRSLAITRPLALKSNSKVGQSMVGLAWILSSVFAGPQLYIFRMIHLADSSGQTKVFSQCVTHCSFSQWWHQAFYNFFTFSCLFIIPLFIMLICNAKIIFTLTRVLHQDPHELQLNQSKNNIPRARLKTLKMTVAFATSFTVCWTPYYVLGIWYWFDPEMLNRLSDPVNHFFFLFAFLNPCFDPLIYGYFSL
How it was run: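 Stable human GnRHR HEK293 line. 18 h plating, then calcium dye for 1 h at 37 C. Agonist-mode compound addition from DMSO stocks; fluorescence monitored 3 min.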

[4] = G protein-coupled receptor (GPCR) small molecule agonists, calcium flux assay: HEK293 wild type cell line counter screen (AID 1920065)
How it was run: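 Following 18 h incubation at 37 C/5% CO2, plates got calcium dye for 1 h; compounds, ATP or DMSO were then pinned in and fluorescence followed kinetically (480/540 nm).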

[5] = p53 small molecule agonists, cell-based qHTS assay with human liver microsomes (AID 1963577)
How it was run: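 Cells carrying a p53-responsive bla reporter were rested 5 h (37 C, 5% CO2) before compound transfer. Human liver microsomes plus NADPH, 0.5 mg/mL final apiece, supplied metabolism during the 16 h 37 C exposure.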

[6] = p53 small molecule agonists, cell-based qHTS assay with rat liver microsomes (AID 1963578)
How it was run: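 Fluorescence from a beta-lactamase reporter under a p53 response element was measured after cells had been incubated 16 h at 37 C with test compound and rat liver microsomes plus NADPH (0.5 mg/mL final each).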

[7] = p53 small molecule agonists, cell-based qHTS assay with human liver microsomes: qHTS cell viability counter screen (AID 1963579); further: nearly all actives have a fitted effect of over 45% in size
How it was run: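 Seed p53RE-bla cells at 4,000 per well; incubate 5 h at 37 C; add compound, human liver microsomes and NADPH; incubate 16 h at 37 C; add CellTiter-Glo; after 30 min at room temperature, read luminescence.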

[8] = p53 small molecule agonists, cell-based qHTS assay with rat liver microsomes: qHTS cell viability counter screen (AID 1963580); further: nearly all actives have a fitted effect of over 45% in size
How it was run: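 Rat liver microsome (0.5 mg/mL final) and NADPH (0.5 mg/mL final) co-incubation with compounds for 16 h at 37 C on HCT-116 p53RE-bla cells; cytotoxicity taken from intracellular ATP luminescence.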

[9] = p53 small molecule agonists, cell-based qHTS assay (AID 1963582; active means well fitted activation curve with a large enough effect in the signal ratio in the repeat runs, not every such curve was filed as active; the % refers to the signal ratio)
How it was run: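 Measured: fluorescence from cleaved LiveBLAzer substrate. System: p53RE-bla cells, 16 h compound treatment at 37 C, 2 h substrate step at room temperature.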

[10] = molecular target: 5-hydroxytryptamine receptor 2A (Homo sapiens) (UniProt P28223); assay: 5-hydroxytryptamine receptor 2A (HTR2A) small molecule antagonists, cell-based qHTS assay (AID 1963586); further: nearly all actives have a fitted effect of over 45% in size
Sequence of 5-hydroxytryptamine receptor 2A (Homo sapiens) (P28223 whole entry, looked up): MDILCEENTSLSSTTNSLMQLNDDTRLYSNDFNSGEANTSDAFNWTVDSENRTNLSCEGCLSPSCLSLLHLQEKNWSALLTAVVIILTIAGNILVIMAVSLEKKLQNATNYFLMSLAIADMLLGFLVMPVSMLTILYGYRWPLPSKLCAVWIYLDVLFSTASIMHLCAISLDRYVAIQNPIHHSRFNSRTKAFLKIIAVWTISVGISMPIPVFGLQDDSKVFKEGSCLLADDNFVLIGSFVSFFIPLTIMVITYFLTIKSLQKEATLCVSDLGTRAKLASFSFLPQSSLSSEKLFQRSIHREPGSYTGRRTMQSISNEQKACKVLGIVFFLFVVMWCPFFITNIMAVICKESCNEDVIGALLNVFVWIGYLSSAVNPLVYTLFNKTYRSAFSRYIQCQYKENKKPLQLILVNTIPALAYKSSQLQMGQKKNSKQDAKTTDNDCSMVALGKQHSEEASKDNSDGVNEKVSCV
How it was run: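 CHO cells stably expressing human HTR2A were plated for 18 h at 37 C, then loaded with calcium dye for 1 h. Compounds were preincubated 5 min at room temperature before DOI (4 nM solution) was added. Kinetic fluorescence was read for 3 min.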

[11] = molecular target: 5-hydroxytryptamine receptor 2A (Homo sapiens) (UniProt P28223); assay: 5-hydroxytryptamine receptor 2A (HTR2A) small molecule agonists, cell-based qHTS assay (AID 1963587); further: nearly all actives have a fitted effect of over 30% in size
How it was run: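 Kinetic calcium-flux fluorescence (2 min, 1 sec intervals) after compound addition in agonist mode. HTR2A-CHO cells were cultured 18 h, then dye-loaded 1 h at 37 C.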

[12] = molecular target: Muscarinic acetylcholine receptor M1 (Homo sapiens) (UniProt P11229); assay: Cholinergic receptor muscarinic 1 (CHRM1) small molecule antagonists, cell-based qHTS assay (AID 1963588); further: nearly all actives have a fitted effect of over 40% in size
Sequence of Muscarinic acetylcholine receptor M1 (Homo sapiens) (P11229 whole entry, looked up): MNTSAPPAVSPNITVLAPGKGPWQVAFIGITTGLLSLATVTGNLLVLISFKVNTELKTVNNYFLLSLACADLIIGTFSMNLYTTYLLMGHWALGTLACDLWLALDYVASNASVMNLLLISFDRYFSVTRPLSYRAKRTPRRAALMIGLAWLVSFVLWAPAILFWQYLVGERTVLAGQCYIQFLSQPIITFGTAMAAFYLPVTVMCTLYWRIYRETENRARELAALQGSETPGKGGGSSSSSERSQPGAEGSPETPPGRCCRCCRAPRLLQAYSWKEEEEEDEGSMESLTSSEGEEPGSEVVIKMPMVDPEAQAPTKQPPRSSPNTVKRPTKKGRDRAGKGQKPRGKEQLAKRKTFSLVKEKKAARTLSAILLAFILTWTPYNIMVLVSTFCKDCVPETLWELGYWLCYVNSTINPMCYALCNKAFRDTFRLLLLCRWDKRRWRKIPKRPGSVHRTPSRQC
How it was run: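 Compounds were tested at 15 concentrations in three independent runs. Dye-loaded CHRM1-CHO cells were exposed 5 min at room temperature before stimulation by acetylcholine added at 50nM. Intracellular calcium was read kinetically on FDSS for 3 min.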

[13] = molecular target: Muscarinic acetylcholine receptor M1 (Homo sapiens) (UniProt P11229); assay: Cholinergic receptor muscarinic 1 (CHRM1) small molecule agonists, cell-based qHTS assay (AID 1963589); further: nearly all actives have a fitted effect of over 35% in size
How it was run: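 Kinetic fluorescence (1 s intervals) of calcium-sensitive dye in human M1 CHO cells after compound addition; cells pre-incubated 18 h at 37 C/5% CO2 and dye-loaded 1 h.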

[14] = cAMP Responsive Elements (CRE) small molecule agonists, cell-based qHTS assay (AID 1963590)
How it was run: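 Test agents in DMSO were incubated 3 h at 37 C/5% CO2 with CRE-bla HEK 293T cells seeded 18 h earlier; LiveBLAzer B/G FRET substrate was added and read after 2 h at room temperature.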

[15] = cAMP Responsive Elements (CRE) small molecule antagonists, cell-based qHTS assay (AID 1963591; active means well fitted inhibition curve with a large enough effect in the signal ratio in the repeat runs, not every such curve was filed as active; the % refers to the signal ratio; further: potency means the concentration at half of the fitted maximal effect)
How it was run: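 Reporter line CRE-bla HEK 293T in dialyzed-FBS DMEM; cells preincubated 18 h, treated 3 h with compound plus NKH477 (0.25 uM final); LiveBLAzer FRET, 2 h RT.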

[16] = molecular target: Beta-2 adrenergic receptor (Homo sapiens) (UniProt P07550); assay: Adrenergic beta2 receptor (ADRB2) small molecule antagonists, cell-based qHTS assay (AID 1963592); further: series mostly up to about 92 µM; nearly all actives have a fitted effect of over 50% in size
Sequence of Beta-2 adrenergic receptor (Homo sapiens) (P07550 whole entry, looked up): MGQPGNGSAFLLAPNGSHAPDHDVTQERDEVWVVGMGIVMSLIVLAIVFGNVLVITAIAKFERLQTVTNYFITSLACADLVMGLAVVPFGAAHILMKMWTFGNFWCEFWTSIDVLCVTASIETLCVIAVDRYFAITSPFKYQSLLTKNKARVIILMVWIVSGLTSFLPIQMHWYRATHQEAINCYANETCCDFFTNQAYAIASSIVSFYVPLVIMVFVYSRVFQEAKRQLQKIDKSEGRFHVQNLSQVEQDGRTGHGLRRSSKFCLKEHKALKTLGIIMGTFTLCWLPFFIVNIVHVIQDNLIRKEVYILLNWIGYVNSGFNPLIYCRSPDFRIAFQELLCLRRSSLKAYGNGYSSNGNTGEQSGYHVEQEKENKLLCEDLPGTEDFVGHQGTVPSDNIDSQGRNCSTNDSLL
How it was run: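 Assay format: CHO-ADRB2 cells, 18-20hr seeding at 37C/5% CO2, then compound plus 1nM isoproterenol agonist mix for 0.5hr RT. Homogeneous time-resolved fluorescence cAMP detection after 1hr, expressed as 665/615 nm ratio.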

[17] = molecular target: Beta-2 adrenergic receptor (Homo sapiens) (UniProt P07550); assay: Adrenergic beta2 receptor (ADRB2) small molecule agonists, cell-based qHTS assay (AID 1963593);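 further: CHO cells stably overexpressing human ADRB2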
How it was run: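 CHO cells stably over-expressing ADRB2 were plated overnight at 37C, then dosed with compounds plus a stimulation mix containing 100uM IBMX and 25uM Ro-20-1724 for 0.5hr at room temperature. cAMP was measured by HTRF competition, 1hr.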

[18] = molecular target: D(2) dopamine receptor (Homo sapiens) (UniProt P14416); assay: Dopamine D2 receptor (DRD2) small molecule agonists, cell-based qHTS assay (AID 1963594); further: nearly all actives have a fitted effect of over 35% in size
Sequence of D(2) dopamine receptor (Homo sapiens) (P14416 whole entry, looked up): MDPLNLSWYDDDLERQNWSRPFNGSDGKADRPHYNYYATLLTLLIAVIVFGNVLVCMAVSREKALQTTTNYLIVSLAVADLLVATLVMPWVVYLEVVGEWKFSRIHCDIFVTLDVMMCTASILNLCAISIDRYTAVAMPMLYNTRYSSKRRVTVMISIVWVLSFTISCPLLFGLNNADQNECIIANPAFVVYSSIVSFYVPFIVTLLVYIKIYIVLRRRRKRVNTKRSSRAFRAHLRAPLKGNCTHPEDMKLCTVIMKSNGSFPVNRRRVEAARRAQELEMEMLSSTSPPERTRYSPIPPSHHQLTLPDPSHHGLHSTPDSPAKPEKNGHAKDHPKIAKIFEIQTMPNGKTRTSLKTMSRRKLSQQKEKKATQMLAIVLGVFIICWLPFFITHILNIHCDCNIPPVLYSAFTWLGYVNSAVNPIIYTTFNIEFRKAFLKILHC
How it was run: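 cAMP accumulation in DRD2-HEK293 cells measured by HTRF after 1 h detection; compounds added 10 min before NKH477 (200nM […]) forskolin-analogue stimulation, 30 min at room temperature, with Ro20-1724 present at 0.1 mM final.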

[19] = molecular target: D(2) dopamine receptor (Homo sapiens) (UniProt P14416); assay: Dopamine D2 receptor (DRD2) small molecule antagonists, cell-based qHTS assay (AID 1963595; active means well fitted inhibition curve with a large enough effect in the signal ratio in the repeat runs, with a control signal flat; the % refers to the signal ratio)
How it was run: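 Cells were plated and grown for 24 h at 37 °C. Ro20-1724 (0.1 mM final) went in first, then compound for 10 min. NKH477 (200 nM) with quinpirole (12 nM) followed for 30 min at RT, then HTRF detection reagents for 1 h.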

[20] = p53 small molecule agonists, cell-based qHTS assay: qHTS cell viability counter screen (AID 1963581); further: nearly all actives have a fitted effect of over 45% in size
How it was run: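 qHTS counter screen: 16 h compound exposure at 37 C of p53RE-bla HCT-116 cells (4,000 per well, seeded 5 h prior), cell viability by ATP luminescence.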

Compound	Potency [1]	Potency [2]	Potency [3]	outcome [4]	Potency [5]	Potency [6]	Potency [7]	Potency [8]	Potency [9]	Potency [10]	Potency [11]	Potency [12]	Potency [13]	Potency [14]	Potency [15]	Potency [16]	Potency [17]	Potency [18]	Potency [19]	Potency [20]
CCCCCCCCCOC(C)=O	inactive	inactive	inactive	inactive	inactive	inactive	inactive	inactive	inactive	inactive	inactive	inactive	inactive	inactive	inactive	inactive	inactive	inactive	inactive	
CCOC(=O)COc1ccc(C)cc1	inactive	inactive	inactive	inactive	inactive	inactive	inactive	inactive	inactive	inactive	inactive	inactive	inactive			inactive		inactive	inactive	
CC(C)(C)NCCNC(C)(C)C	inactive	inactive	inactive	inactive	inactive	inactive	inactive	inactive	inactive	inactive	inactive	inactive	inactive	inactive		inactive		inactive		
CCN(C(=O)c1cc(C)cc(OC[C@H](C)Nc2ccncc2)c1)C(C)C	inactive	inactive	inactive	inactive	inactive	inactive		inactive			inactive	inactive	inactive		21.4 µM (active)	inactive	inactive	inactive	inactive	
COc1ccc([C@@H]2Sc3ccccc3NC(=O)[C@@H]2O)cc1	inactive	inactive	inactive	inactive	inactive	inactive	inactive		inactive	inactive	inactive	inactive	inactive	inactive		inactive		inactive	inactive	
CCOC(=O)[C@H](CCc1ccccc1)N[C@@H](C)C(=O)N1Cc2cc(OC)c(OC)cc2C[C@H]1C(=O)O	inactive	inactive	inactive	inactive	inactive		inactive	inactive	inactive	inactive		inactive	inactive			inactive		inactive	inactive	inactive
CCCC(=O)OCCC(C)C	inactive	inactive	inactive	inactive	inactive			inactive	inactive		inactive	inactive	inactive	inactive	inactive	inactive			inactive	inactive
OCCN1C[C@H](O)[C@@H](O)[C@H](O)[C@H]1CO	inactive	inactive	inactive		inactive	inactive	inactive	inactive	inactive		inactive	inactive	inactive	inactive	inactive	inactive	inactive	inactive	inactive	
CCOC(=O)c1cccnc1	inactive	inactive	inactive	inactive		inactive	inactive	inactive	inactive	inactive	inactive	inactive	inactive	inactive		inactive	inactive	inactive	inactive	inactive
Cc1cc(=O)[nH]c(=O)[nH]1	inactive	inactive		inactive	inactive	inactive	inactive	inactive	inactive	inactive	inactive		inactive	inactive				inactive		inactive
CCC(C)(C)C(=O)O	inactive	inactive		inactive	inactive	inactive	inactive	inactive	inactive	inactive		inactive	inactive	inactive	inactive	inactive		inactive	inactive	inactive
C=C[Si](C)(C)O[Si](C)(C)C=C	inactive	inactive		inactive	inactive	inactive	inactive	inactive	inactive	inactive	inactive	inactive	inactive	inactive	inactive	inactive		inactive	inactive	inactive
O=C(O)c1ccccc1C(=O)Nc1ccc(S(=O)(=O)Nc2nccs2)cc1	inactive	inactive		inactive	inactive	inactive	inactive	inactive	inactive	inactive	inactive		inactive	inactive		inactive	inactive	inactive	inactive	inactive
CC/C=C\CCOC(=O)c1ccccc1	inactive	inactive		inactive	inactive	inactive	inactive	inactive	inactive	inactive	inactive	inactive	inactive	inactive		inactive		inactive	inactive	inactive
